In the library only some 2.7% were active in any assay of this set; here they are far more common.
rCAG RNA binder = binds r(CAG) RNA repeats; r(CAG) RNA repeat, TO-PRO-1 dye displacement fluorescence; inhibition, % at 3 µM; hit rate 1.3% among 370,000; AID 651821;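 active means inhibition above the plate cutoff, the mean of all test compounds on that plate plus 3 SD, cut at about 35% in these data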;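 further: 0% = DMSO alone and 100% = 100 µM mitoxantrone as full dye displacement; higher means more dye released from RNA so lower well fluorescence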
NadD inh = inhibitors of Staphylococcus aureus NadD. purified NadD enzyme, colorimetric absorbance read-out. inhibition, % at 20 µM. hit rate 0.78% among 360,000. AID 602399; in the data active means inhibition above about 26%
MsrA act = bovine methionine sulfoxide reductase A activation. AID 602163. activation, % at 10.6 µM. hit rate 0.3% among 360,000. purified bovine MsrA, absorbance read-out; in the data active means activation above about 7.5%;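 further: 0% = vehicle and 100% = reference activator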
MsrA inhibitor = inhibits bovine methionine sulfoxide reductase A; inhibition, % at 15.5 µM; purified bovine MsrA, absorbance read-out; hit rate 0.75% among 360,000; AID 651718; in the data active means inhibition above about 4.5%;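 further: 0% = vehicle wells with enzyme and 100% = reference inhibitor wells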
rCAG bind conf = r(CAG) RNA repeat binding, confirmation | shares compounds with rCAG RNA binder | inhibition, % at 3 µM | hit rate 70% among 4,300 | TO-PRO-1 dye displacement fluorescence | AID 652065;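 active means inhibition above a per-plate cutoff, the mean inhibition of sample wells plus 3 SD, cut at about 35% in these data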;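 further: loss of TO-PRO-1 fluorescence as compound displaces dye from 1x1 AA loop RNA; 0% = DMSO only wells and 100% = 100 µM mitoxantrone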
DNA CAG counter = disrupts DNA CAG TO-PRO-1 complex, flagging rCAG hits | shares compounds with rCAG RNA binder | d(CAG) DNA oligo TO-PRO-1 dye displacement, fluorescence | inhibition, % at 3 µM | hit rate 94% among 4,300 | AID 652068;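 active means inhibition above its plate's cutoff, the mean test-well inhibition plus 3 SD, cut at about 4.8% in these data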;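 further: 0% = DNA dye mix with DMSO and 100% = 100 µM mitoxantrone; hits displace the dye from DNA and so lower well fluorescence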
* = called active by the depositor; nt = no result shown.

SMILES | rCAG RNA binder | NadD inh | MsrA act | MsrA inhibitor | rCAG bind conf | DNA CAG counter
O=C(COc1ccccc1C(=O)O)Nc1nc2ccc([N+](=O)[O-])cc2s1 | 40.2* | 2.7 | -4.1 | 1.9 | 37.3* | 12.2*
CCc1nnc(NS(=O)(=O)c2ccc(NC(=O)/C=C/c3ccc(F)cc3)cc2)s1 | 72.9* | 3.3 | -3.3 | 0.7 | 49.6* | 20.3*
CCOc1ccc(-n2c(=S)sc3c(=O)[nH]c(SCC(=O)C(C)(C)C)nc32)cc1 | 37.2* | 14.1 | -3.6 | 0.3 | 66.2* | 30.1*
COc1ccc(/C=C2\SC(=O)N(CC(=O)NNC(=O)c3ccccc3O)C2=O)cc1OC | 50.5* | 13.0 | -4.3 | 3.1 | 45.9* | 15.7*
C=CCN(CC=C)C(=S)NC(=O)/C=C/c1ccc(C)cc1 | -3.3 | 2.7 | -1.0 | -1.7 | nt | nt
Cc1ccc(S(=O)(=O)N2C[C@H]3C(=O)C[C@@H](c4ccc(Cl)cc4)N(S(=O)(=O)c4ccccc4C)[C@H]3C[C@H]2c2cccc(Cl)c2)cc1 | 9.2 | 20.8 | -7.4 | 1.3 | nt | nt
Cc1ccc(C)c(OCC(=O)Nc2ccc(C(=O)O)cc2NC(=O)COc2cc(C)ccc2C)c1 | 73.9* | 9.4 | 0.6 | -0.5 | 74.5* | 40.2*
O=C(Nc1ccccc1Cc1ccccc1)c1ccccc1NS(=O)(=O)c1ccc(Cl)s1 | 91.2* | 22.1 | -5.5 | 0.5 | 90.5* | 66.3*
CCOc1ccc2nc(NC(=O)CSc3nc(-c4ccccc4)c(C#N)c(=O)[nH]3)sc2c1 | 82.9* | 19.9 | -3.5 | 1.3 | 88.2* | 68.9*
O=C(COc1ccc(Cl)cc1)Nc1ccc(C(=O)O)cc1NC(=O)COc1ccc(Cl)cc1 | 3.2 | 6.5 | -3.0 | -1.6 | nt | nt
Cc1cc(OCC(=O)Nc2ccc(S(=O)(=O)N3CCN(C)CC3)cc2)ccc1Br | -2.5 | -7.9 | -3.6 | -0.9 | nt | nt
O=c1[nH]c(C2CCCN(S(=O)(=O)c3ccccc3)C2)nc2c1nnn2Cc1ccc2c(c1)OCCO2 (stereo unspecified) | 5.6 | 28.4 | 0.2 | -1.3 | nt | nt
COC(=O)CNC(=O)C1Nc2ccc(OC(F)(F)F)cc2C2C=CCC12 (stereo unspecified) | 38.6* | -1.1 | -3.5 | -0.7 | 1.0 | -0.2
COc1ccc(OCC(=O)Nc2cc(NC(=O)COc3ccc(OC)cc3)cc(C(=O)O)c2)cc1 | 37.6* | -4.2 | -2.9 | 0.4 | 51.7* | 16.7*
Cc1c(C)n(Cc2ccc(-c3ccccc3C(=O)O)cc2)c2ccc(C(=O)N[C@@H](C)c3ccc([N+](=O)[O-])cc3)cc12 | 73.5* | nt | nt | nt | 74.4* | 34.8*
CC(C)CN1C(=O)[C@]2(CC(=O)N(C)C2c2ccccc2)c2cc(-n3cc(-c4ccccc4)nn3)ccc21 (stereo partly specified) | 3.4 | nt | nt | nt | nt | nt
C#CCOCCOCCOCCNc1nc(N2CCOCC2)nc(N2CCN(C(=O)CCCCCCCCCCNC(=O)[C@@H]([C@H](C)CC)n3cc(CCCCCN)nn3)CC2)n1 | -1.1 | 2.9 | 1.9 | 1.8 | nt | nt
Cc1cc(C(=O)N/N=C/c2cc(Cl)cc([N+](=O)[O-])c2O)c2ccccc2n1 | 56.2* | 10.0 | -3.8 | 2.4 | 52.9* | 16.3*
COc1ccc(OC)c(/C=C2\SC(=S)N(NS(=O)(=O)c3ccccc3)C2=O)c1 | 86.8* | 4.0 | -3.3 | 3.5 | 66.5* | 29.9*
O=c1c(-c2c(O)cc(O)c3c(=O)cc(-c4ccc(O)cc4)oc23)c(-c2ccc(O)cc2)oc2cc(O)cc(O)c12 | 48.6* | 30.0 | -5.8 | 2.5 | 35.9* | 16.0*
O=[N+]([O-])c1cc(C(F)(F)F)cc([N+](=O)[O-])c1NCCNC(=S)Nc1ccc(Cl)c(Cl)c1 | 35.9* | 1.7 | -0.5 | 0.3 | 22.2 | 6.6*
Cc1cc(C)cc(Nc2nc3c([nH]2)c(=O)n(C)c(=O)n3C)c1 | 58.3* | -0.6 | -2.2 | 0.0 | 18.1 | 12.5*
O=C(Nc1ccc(OC(F)(F)F)cc1)Nc1c(-c2ccccc2)nc2ncccn12 | 8.6 | nt | nt | nt | nt | nt
CCC(C)Nc1nnnc2c1sc1nc3c(cc12)COC(C)(C)C3 (stereo unspecified) | -1.7 | -0.7 | -1.7 | 0.3 | nt | nt
C/C(=N/NC(=O)c1sc(NS(=O)(=O)c2ccccc2)nc1C)c1ccc(F)cc1 | 83.7* | -0.6 | -5.8 | 2.1 | 49.3* | 14.8*
Cn1c(SCC(=O)Nc2nc(C(C)(C)C)cs2)nnc1C1CC1 | -3.9 | -5.5 | 6.6 | 0.1 | nt | nt
O=C(NCc1cccnc1)Nc1cccc(Cl)c1Cl | -2.8 | -4.4 | -3.4 | 1.2 | nt | nt
Cc1cc(SCC(=O)c2ccc(O)c(O)c2)nc2ccccc12 | 35.2* | 3.4 | -4.0 | 2.3 | 53.8* | 23.4*
